Screening data (PubChem BioAssay)
Only some compounds are listed: those with a hit (about 8% of all), similar ones and a draw of the others.
HT1080 IDH1KD tx: kills HT-1080 cells with IDH1 knockdown; HT-1080 IDH1 knockdown viability, ATP luminescence, 48 h; Potency, µM (titrated, usually from 46.1 µM), usual class: cytotoxic; 360,000 tested, 2% active
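In this qHTS, HT-1080 cells depleted of IDH1 are exposed for 48 h at 37 °C to compound titrations. Toxicity is scored from CellTiter-Glo luminescence, with DMSO as full viability and medium alone as none.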
MCF10A rereplic: DNA re-replication induction in MCF 10a cells; MCF 10A DNA re-replication, Hoechst nuclear intensity, 48 h; Potency, µM (doses to about 46.1 µM), most hits filed as activators; 350,000 tested, 2.9% active; AID 624296; also: nearly all actives have a fitted effect of over 50% in size
SW480 rereplic: induces DNA re-replication in SW480 colon adenocarcinoma cells. 340,000 tested, 1.8% active. Potency, µM (titrated, usually from 46.1 µM), hits mostly activators. SW480 DNA re-replication, Hoechst DNA content imaging, 48 h; also: nearly all actives have a fitted effect of over 55% in size
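Hoechst fluorescence of nuclei (405 nm excitation, 500-530 nm emission) measured by plate-scanning imager after 48 hr compound exposure at 37 C; re-replication scored as increased number of nuclei with elevated intensity.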
HT1080-NT tox: kills 2HG-producing HT-1080-NT fibrosarcoma cells; HT-1080-NT fibrosarcoma viability, CellTiter-Glo ATP luminescence, 48 h; Potency, µM (series often up to 46.1 µM), most hits filed as cytotoxic; 360,000 tested, 1.6% active;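 also: NT is the 2HG producing partner of a matched IDH1 knockdown line; nearly all actives have a fitted effect of over 55% in size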
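Compounds were tested in concentration-response format on HT-1080-NT cells for 48 hours at 37 degrees C. Cell viability came from CellTiter-Glo luminescence; curves were classified by r2, response magnitude and activity.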
KB-V1 cytotox: kills drug-selected multidrug resistant KB-V1 cells | KB-V1 MDR cells viability, CellTiter-Glo, 72 h | Potency, µM (highest dose often 46.1 µM), usual class: cytotoxic | 400,000 tested, 3.4% active | AID 1347076; also: nearly all actives have a fitted effect of over 60% in size
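KB-V1 MDR subline cells in DMEM (phenol-red free, 10% FBS) exposed to compounds in qHTS concentration series for 72 h at 37 degrees C. Viability read by CellTiter-Glo luminescence; concentration-effect curves fitted after normalization and correction.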
KB-3-1 tox: kills parental KB-3-1 adenocarcinoma cells; KB-3-1 viability, CellTiter-Glo ATP luminescence, 72 h; 400,000 tested, 1.4% active; Potency, µM (series often up to 46.1 µM), actives largely listed as cytotoxic; also: nearly all actives have a fitted effect of over 60% in size
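Parental KB-3-1 viability, qHTS format: 72 h compound exposure, 37 °C; CellTiter-Glo; media-only wells and DMSO plates as controls; concentration-effect fits on corrected data.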
Hits are given with their value; n = inactive; u = inconclusive; x = not tested or not shown; ! = not confirmed by another sample. Calls follow the shape of the dose curve; as a rule, active = well fitted curve in the direction sought with a large enough effect; inconclusive = small, poorly fitted or top-dose-only effect, or another doubt; inactive = no such curve, though single readings can be large; an effect the other way counts as inactive or inconclusive.

SMILES | HT1080 IDH1KD tx | MCF10A rereplic | SW480 rereplic | HT1080-NT tox | KB-V1 cytotox | KB-3-1 tox
CCC1Nc2ncnc(N3CCN(c4ccccn4)CC3)c2N(Cc2ccc(Br)cc2)C1=O (stereo unspecified) | n | n | u | n | n | u
CC(Cc1ccccc1)N(C)C (stereo unspecified) | x | n | n | x | x | x
CCN(CC)Cc1cc(Nc2ccnc3cc(Cl)ccc23)ccc1O | 21µM! | u | n | 10µM! | u | n
COc1ccc(CNc2oc(-c3cccc4ccccc34)nc2P(=O)(OC)OC)cc1 | n | 21µM | 18µM | n | n | n
CCC1(O)C(=O)OCc2c1cc1n(c2=O)Cc2cc3cc(O)ccc3nc2-1 (stereo unspecified) | 0.65µM | u | u | 0.73µM | u | u
Cc1ccccc1-n1nc(C)c2c1NC(=O)CSC2c1ccccc1C(F)(F)F (stereo unspecified) | x | x | x | x | n | u
CC(C)N(C(=O)CSc1nnc(-c2cc3ccccc3cc2O)n1Cc1ccco1)C(C)C | u | n | n | u | 3.3µM | 15µM
CCC(=O)Nc1ccc(C(=O)OCc2ccccc2Cl)cc1 | n | u | n | n | 15µM | n
Nc1nonc1C(=O)N/N=C/c1ccc([N+](=O)[O-])o1 | 18µM | u | u | u | n | n
CC(O)C1C=CC=CC(=O)OC2CC3OC4C5OC5(C)CCC4(COC(=O)C4OC4(C)C(O)CO1)C2(C)C31CO1 (stereo unspecified) | x | 0.15µM | 0.46µM | u | 10µM | 0.21µM
Cc1cc(Cl)ccc1C(=O)C1CCCN(Cc2ccon2)C1 (stereo unspecified) | n | n | n | n | 16µM | n
O=C1NC(=O)C(Cc2ccccc2)(Cc2ccccc2)C(=O)N1Cc1ccccc1 | u | u | u | u | 16µM | u
CC(=O)OC1CC(OC2C(O)CC(OC3C(O)CC(OC4CCC5(C)C(CCC6C5CCC5(C)C(C7=CC(=O)OC7)CCC65O)C4)OC3C)OC2C)OC(C)C1OC1OC(CO)C(O)C(O)C1O (stereo unspecified) | 0.0517µM | n | 0.92µM | 0.082µM | 0.411µM | u
O=C(c1cc2c(s1)-c1ccccc1OC2)N1CCC2(CC1)OCCO2 | u | u | u | u | 13µM | n
COc1ccc(C)cc1NC(=O)c1cccn(Cc2cccc([N+](=O)[O-])c2)c1=O | x | x | x | x | n | n
CCOP(=O)(OCC)O/C(=C/Cl)c1ccc(Cl)cc1Cl | x | n | n | x | x | x
c1ccc(-c2ccc(C(c3ccccc3)n3ccnc3)cc2)cc1 (stereo unspecified) | u | 10µM | u | u | u | n
CCOc1ccc2c(c1)c(C(C)=O)c(C)n2Cc1ccco1 | n | n | n | n | n | n
Nc1ncnc2c1ccn2[C@@H]1O[C@H](CO)[C@@H](O)[C@H]1O | 0.82µM | u | u | 0.65µM | 0.21µM | 0.18µM
CCCCOC(=O)n1c(=O)oc2ccc(S(=O)(=O)N3CCCCC3)cc21 | u | n | n | n | n | u
Cc1cc(=O)oc2c1c(C)nn2-c1nn[nH]n1 | n | u | u | n | n | n
CCCCn1c(O)c(C(C)=NCc2ccc3c(c2)OCO3)c(=O)[nH]c1=O | n | n | n | n | u | n
CC1N(C)c2cc(NC(=O)c3ccco3)c(P(=O)(Nc3ccc([N+](=O)[O-])cc3)N3CCOCC3)cc2C1(C)C (stereo unspecified) | 10µM | u | n | u | n | u
C=C1C(C)C2C(Cc3ccccc3)NC(=O)C23OC(=O)/C=C/C(O)CCCC(C)C/C=C/C3C1O (stereo unspecified) | 8.2µM | 6.5µM | 9.2µM | u | u | u
Nc1c(C(=O)NCc2ccco2)c2nc3ccccc3nc2n1Cc1ccccc1 | n | u | 21µM | n | n | n
